High-throughput results from PubChem BioAssay.
The list is a sample of the results.
aSyn 5UTR act: Activators via SNCA 5'UTR binding, MLPCN | alpha-synuclein 5'UTR reporter, activators screen | activity score, % (tested at 7.5 µM), hits read low | AID 1814 | hit rate 7.1% among 300,000; in the data active = activity score below about -60%
The depositor's hits bear a star.

SMILES	aSyn 5UTR act
O=C(Nc1ccccc1F)c1ccc(C(=O)c2ccccc2)cc1	-100*
CC(C)Oc1ccc(C(=O)Nc2ccc(NC(=O)c3ccco3)c(Cl)c2)cc1	-106*
Cc1ccnc(N=Cc2nc(-c3ccccc3Br)oc2O)c1	-102*
Cc1nn(C)c(Sc2ccccn2)c1[N+](=O)[O-]	-87*
O=C(COc1ccccc1Cl)N1CCc2ccccc21	-135*
COc1ccc2sc3ccccc3c(=O)c2c1OC	-145*
CNC(=O)c1ccc(-c2ccc(OC)cc2)s1	-151*
CC(=O)c1ccc(-n2c(CCC(=O)O)ccc2-c2cccs2)cc1	-99*
COc1ccc(-c2cc(C(=O)NC3CCCC3)no2)cc1	-121*
C=CCOC(=O)c1c(C)nc2cc3c(cc2c1C)OCO3	-101*
COc1ccc2oc(=O)c(C(=O)Nc3ccccc3C)cc2c1	-199*
Cc1ccc(C2=Nc3ccccc3SC(c3cccc([N+](=O)[O-])c3)C2)cc1 (stereo unspecified)	-113*
COc1cc(NC(=O)CN2CCC(C)CC2)c(C)cc1[N+](=O)[O-]	-82*
Oc1ccc(Nc2nc(-c3ccc4ccccc4c3)cs2)cc1	-210*
Cn1cc(Cl)c(C(=O)Nc2cccc(Cl)c2Cl)n1	-155*
Cc1ccc(/C=C2\SC(N3CCCCC3)=NC2=O)cc1	-176*
Clc1ccccc1OCc1nnc(-c2ccccc2Br)o1	-173*
O=C(NC(=S)Nc1cccnc1)c1cc2ccccc2o1	-66*
Clc1ccc(N2CCN(/N=C/c3cccnc3)CC2)cc1	-67*
O=C(Nc1ccc2oc(-c3ccncc3)nc2c1)c1ccc([N+](=O)[O-])o1	-118*
c1ccc(-c2cnc(-c3ccccc3)nc2)cc1	-66*
COc1ccc(C(=O)/C=C\c2ccc(NC(=O)c3cccs3)cc2)cc1	-129*
CC(=O)N(C(C)=O)n1c(C)nc2sc3c(c2c1=O)CCCC3	51
C/C(=N\Nc1nc(Cl)c(Cl)cc1Cl)c1ccc(S(=O)(=O)NCc2ccco2)cc1	-64*
O=C(Cc1ccccc1[N+](=O)[O-])OCC(=O)c1c[nH]c2ccccc12	-69*
SMILES	aSyn 5UTR act
COc1ccc(OCc2cc(C(=O)N(Cc3nccn3C)C(C)C)no2)c2ccccc12	-70*
COc1ccccc1NC(CC(=O)c1ccccc1)C(=O)OCC(=O)c1ccc(C)cc1 (stereo unspecified)	-190*
COc1ccc(OC)c(C2C3=C(COC3=O)Nc3cc4c(cc32)OCO4)c1 (stereo unspecified)	89
CCOC(=O)C1=C(N)n2c(s/c(=C\c3ccco3)c2=O)=C(C(=O)OCC)C1c1ccco1 (stereo unspecified)	-78*
O=C(COc1ccccc1F)Nc1ccc2c(c1)OCCO2	-75*
CC(C)c1ccc(NC(=O)c2ccc(NS(C)(=O)=O)cc2)cc1	-76*
Cc1ccc(O)c(Nc2ncnc3ccccc23)c1	-96*
Cc1c(/C(O)=C2/C(=O)C(=O)N(CCN3CCOCC3)C2c2cccs2)cnn1-c1ccccc1 (stereo unspecified)	-155*
CCOc1ccc(Nc2nc3ccccc3n2C)cc1	-163*
CCc1ccccc1NC(=O)c1ccc(-n2c(C)ccc2C)cc1	-98*
O=C(NC(=S)Nc1ccc2c(c1)OCCO2)c1cccc2ccccc12	-82*
O=C(NC(=S)Nc1ncccn1)c1ccc(F)cc1	-203*
CC(Sc1nncn1C)C(=O)Nc1nnc(-c2ccccc2)s1 (stereo unspecified)	-83*
O=C(CCl)Nc1cccc2ncccc12	-95*
Cc1cccc(C(=O)Nc2ccc(N3CCN(S(C)(=O)=O)CC3)cc2)c1	-84*
Nc1nonc1-n1nnc(C(=O)N/N=C/c2ccc(OCc3ccccc3)cc2)c1CN1CCCCC1	-112*
O=C(Nc1nc2cc3c(cc2s1)OCCO3)c1ccc(N2C(=O)CCC2=O)cc1	-65*
CC(C)(C)c1ccc(OCCn2ccccc2=O)cc1	-154*
O=C(NC(=S)NCCc1ccccc1)c1ccco1	-80*
O=c1/c(=C\c2ccc(F)cc2)sc2n1CCCN=2	-201*
COc1ccccc1NC(=O)Cn1nnc(-c2ccccc2NC(=O)c2cc3ccccc3oc2=O)n1	-119*
CC(C)CCNC(=O)c1cc2c(=O)n3ccccc3nc2s1	-146*
COc1cc(/C=N/N(C)c2ccccc2)ccc1O	-156*
COC(=O)N/N=C/c1ccc(Oc2ccccc2)cc1	-69*
COC(=O)CCn1nnc(-c2ccc(C(C)C)cc2)n1	119
SMILES	aSyn 5UTR act
O=C(CN1CCOCC1)Nc1ccc(C2CCCCC2)cc1	-75*
COc1ccccc1/C=N/Nc1nncc2ccccc12	-132*
N#CC(Cc1ccc(OC(F)F)cc1)c1nc2ccccc2[nH]1 (stereo unspecified)	-157*
O=C(Nc1ccc(-c2nc3cccnc3s2)cc1)c1ccc(Br)o1	-159*
CCN(CC)c1ccc(NC(=O)c2cnn(CC)c2)cc1	-95*
CCOC(=O)c1c(NC(=O)/C=C/c2ccc(C)o2)sc(C)c1C	-108*
O=C(NCCc1ccccc1F)c1ccc2c(c1)OCCO2	108
CC(=O)c1c(C)nc(-c2ccc(Cl)cc2)nc1N=CN(C)C	-128*
C/C(=N\NC(=O)c1c(Cl)c(C)nn1C)c1cccc(NC(=O)COc2ccc(Cl)cc2)c1	-100*
CC(C)N1C(=O)S/C(=C\c2ccc(-c3ccc(Cl)c(C(=O)O)c3)o2)C1=O	-128*
Cc1nc(-c2ccc(Cl)cc2)sc1C1(C)CC(c2cccnc2)=NO1 (stereo unspecified)	-122*
Fc1ccc(CNc2ncnc3c2cnn3-c2ccccc2)cc1	-71*
C/C(=N\NC(=O)c1c(Br)c(C)nn1C)c1ccc(NC(=O)c2ccoc2C)cc1	-106*
CCn1c(=O)c2cc(C(=O)NC(C)C)sc2c2ccccc21	-79*
O=c1[nH]c2ccccc2nc1/C=C(\O)c1cccs1	-174*
Cc1cc(C)n2nc(-c3ccc(F)cc3)nc2n1	-109*
O=C(CSc1nc2ccccc2o1)Nc1ccc(N2CCOCC2)cc1	-147*
N#C/C(=N\Nc1ccc([N+](=O)[O-])cc1)C(=N)N1CCOCC1	-109*
Cc1ccc(/C=C(\C#N)C(=O)Nc2ccccn2)o1	-164*
O=C(/C=C\Nc1ccc(Cl)cn1)c1ccc(Br)cc1	-165*
C=C(C)c1cccc(C(C)(C)NC(=O)Nc2ccc(C)cn2)c1	-91*
O=c1[nH]c(=O)n([C@H]2C[C@H](O)[C@@H](CO)O2)cc1F	80
COc1ccc(NC(=O)Nc2nccs2)cc1	-94*
CCCCC(=O)Nc1ccccc1Oc1ccccc1	-123*
O=C(Nc1ccc(-n2cnnn2)cc1)c1cn2ccccc2n1	-89*
SMILES	aSyn 5UTR act
CC(C)N1CN=C(Nc2nc3ccccc3o2)NC1	-70*
CCCCN(CC)CCNC(=O)c1cc2c(=O)n(CC)c3ccccc3c2s1	-274*
CC(=O)COc1ccc2c(C)c(C)c(=O)oc2c1	-118*
CCC(C)c1ccc(N(C(=O)c2ccco2)C(C(=O)NC2CCCC2)c2cccnc2)cc1 (stereo unspecified)	-115*
O=C(Nc1ccc2c(c1)OCO2)c1ccc(Cl)nc1	-90*
C#CCOCCOCCOCCNc1nc(N2CCN(C(=O)CCCCCCCCCCNC(=O)[C@H](CCCCN)n3cc(CCCC(=O)O)nn3)CC2)nc(N2CCN(C(=O)CCCCCCCCCCNC(=O)[C@H](CCCN=C(N)N)n3cc(C[C@@H](C)CC)nn3)CC2)n1	-132*
CC(C)(C)n1ncc2c(=O)n(CC(=O)c3ccccc3)cnc21	-107*
COc1ccc(Cn2c(-c3ccc(Br)cc3)c[n+]3ccccc23)cc1	-143*
COC(=O)N/N=C/c1ccc([N+](=O)[O-])s1	-142*
Cc1ccc(NC(=O)Nc2ccc(F)c(Cl)c2)cc1	-165*
